Source: PubChem BioAssay
The source made the active and inactive calls.

What was measured:
[1] = small molecules captured by biotinylated probe aFSTL3 – biochemical, small-molecule microarray, fluorescence 635/667, stem cell growth factor project, primary screen (AID 1064); conditions: higher = more signal;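 further: measures binding of the biotinylated anti-FSTL3 antibody to printed compounds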
[2] = binders from COS7 lysate, DM2A8 probe, primary screen, torsin A project, cell lysate, small-molecule microarray, fluorescence 635/667 (AID 1065); conditions: higher = more signal, COS7 lysate expressing mutant human TOR1A
[3] = small molecules captured by biotinylated probe aFGF2 – biochemical, small-molecule microarray, fluorescence 635/667, stem cell growth factor project, primary screen (AID 1067); conditions: higher = more signal;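 further: measures binding of biotinylated aFGF2 protein to printed compounds on slides; z-score merges feature fluorescence and signal-to-noise across triplicate slides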
[4] = small molecules captured by biotinylated probe aFGF10 – biochemical, small-molecule microarray, fluorescence 635/667, stem cell growth factor project, primary screen (AID 1071); conditions: higher = more signal;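 further: score merges 667 nm spot intensity and signal to noise from triplicate slides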
[5] = molecular target: Neurogenic locus notch homolog protein 2 (Homo sapiens) (UniProt Q04721); assay: small molecules binding Notch2 protein – biochemical, small-molecule microarray, 635 nm fluorescence, stem cell growth factors, primary screen (AID 1073); conditions: higher = more signal
Chain of Neurogenic locus notch homolog protein 2 (Homo sapiens) (Q04721 whole entry, looked up, canonical isoform): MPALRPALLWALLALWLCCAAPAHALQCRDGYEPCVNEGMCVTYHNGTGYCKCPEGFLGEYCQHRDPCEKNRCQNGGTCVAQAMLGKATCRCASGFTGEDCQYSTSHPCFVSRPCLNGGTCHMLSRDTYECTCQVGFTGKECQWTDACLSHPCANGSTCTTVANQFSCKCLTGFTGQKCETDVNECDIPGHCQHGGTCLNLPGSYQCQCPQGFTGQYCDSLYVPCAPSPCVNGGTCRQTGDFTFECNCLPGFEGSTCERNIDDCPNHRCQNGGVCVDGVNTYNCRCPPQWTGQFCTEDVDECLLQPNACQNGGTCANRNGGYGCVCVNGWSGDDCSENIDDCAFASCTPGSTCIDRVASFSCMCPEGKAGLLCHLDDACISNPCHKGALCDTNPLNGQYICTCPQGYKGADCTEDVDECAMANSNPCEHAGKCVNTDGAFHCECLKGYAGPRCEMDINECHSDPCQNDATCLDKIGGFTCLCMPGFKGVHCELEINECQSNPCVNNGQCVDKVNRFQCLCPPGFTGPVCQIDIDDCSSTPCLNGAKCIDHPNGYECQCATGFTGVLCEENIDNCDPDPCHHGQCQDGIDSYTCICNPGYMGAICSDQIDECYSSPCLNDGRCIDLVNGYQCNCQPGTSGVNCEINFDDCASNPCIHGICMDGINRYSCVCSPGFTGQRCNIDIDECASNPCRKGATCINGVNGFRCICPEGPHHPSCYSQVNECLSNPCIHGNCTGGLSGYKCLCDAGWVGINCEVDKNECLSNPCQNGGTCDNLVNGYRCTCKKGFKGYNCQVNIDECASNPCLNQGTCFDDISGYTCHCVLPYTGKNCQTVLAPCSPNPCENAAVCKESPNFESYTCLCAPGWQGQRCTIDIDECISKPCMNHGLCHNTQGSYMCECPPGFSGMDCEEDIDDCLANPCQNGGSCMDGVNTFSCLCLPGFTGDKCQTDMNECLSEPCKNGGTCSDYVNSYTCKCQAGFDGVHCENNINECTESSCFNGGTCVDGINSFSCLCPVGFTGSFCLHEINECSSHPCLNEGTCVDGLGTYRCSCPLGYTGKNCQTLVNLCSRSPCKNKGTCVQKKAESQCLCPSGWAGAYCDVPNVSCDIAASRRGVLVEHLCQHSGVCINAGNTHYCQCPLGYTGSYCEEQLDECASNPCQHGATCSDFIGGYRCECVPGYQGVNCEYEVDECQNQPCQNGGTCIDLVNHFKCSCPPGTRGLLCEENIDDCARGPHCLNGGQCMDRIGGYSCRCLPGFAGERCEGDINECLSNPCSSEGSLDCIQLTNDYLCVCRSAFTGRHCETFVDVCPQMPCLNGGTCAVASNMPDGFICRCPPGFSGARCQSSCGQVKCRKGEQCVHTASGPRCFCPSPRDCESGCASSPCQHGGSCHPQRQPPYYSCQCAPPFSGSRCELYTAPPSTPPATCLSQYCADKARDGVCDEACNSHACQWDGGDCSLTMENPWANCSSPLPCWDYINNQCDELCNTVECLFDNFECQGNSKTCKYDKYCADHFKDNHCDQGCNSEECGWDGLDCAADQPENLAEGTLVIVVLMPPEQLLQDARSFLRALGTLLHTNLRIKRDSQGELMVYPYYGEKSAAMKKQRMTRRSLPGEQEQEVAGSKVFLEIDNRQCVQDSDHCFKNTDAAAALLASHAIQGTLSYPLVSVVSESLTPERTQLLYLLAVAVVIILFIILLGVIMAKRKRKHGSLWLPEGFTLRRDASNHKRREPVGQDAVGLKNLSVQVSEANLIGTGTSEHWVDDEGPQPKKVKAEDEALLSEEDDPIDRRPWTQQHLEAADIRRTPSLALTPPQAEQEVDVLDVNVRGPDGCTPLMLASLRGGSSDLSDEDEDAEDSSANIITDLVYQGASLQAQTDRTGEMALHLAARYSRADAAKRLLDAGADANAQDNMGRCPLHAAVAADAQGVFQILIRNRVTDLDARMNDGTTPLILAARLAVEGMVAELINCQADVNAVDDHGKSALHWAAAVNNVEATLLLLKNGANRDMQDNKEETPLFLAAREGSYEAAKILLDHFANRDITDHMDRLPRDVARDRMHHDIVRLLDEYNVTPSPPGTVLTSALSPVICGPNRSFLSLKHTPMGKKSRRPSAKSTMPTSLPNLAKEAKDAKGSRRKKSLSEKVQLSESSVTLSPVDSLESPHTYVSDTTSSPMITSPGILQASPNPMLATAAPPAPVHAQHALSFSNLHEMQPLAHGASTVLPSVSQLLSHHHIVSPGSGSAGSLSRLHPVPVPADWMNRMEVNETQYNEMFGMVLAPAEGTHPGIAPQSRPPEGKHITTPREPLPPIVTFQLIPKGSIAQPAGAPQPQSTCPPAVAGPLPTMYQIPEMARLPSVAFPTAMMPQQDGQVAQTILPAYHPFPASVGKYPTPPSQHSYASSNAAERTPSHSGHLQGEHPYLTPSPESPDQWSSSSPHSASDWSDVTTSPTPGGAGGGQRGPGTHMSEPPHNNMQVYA

[6] = molecular target: Pro-neuregulin-1, membrane-bound isoform (Homo sapiens) (UniProt Q02297); assay: small molecules binding neuregulin-1 protein – biochemical, small-molecule microarray, fluorescence 635/667, psychiatric disease protein project, primary screen (AID 1075); conditions: NRG1 binding, 635 nm fluorescence, higher = more signal;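 further: score combines 667 nm spot fluorescence with signal to noise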
Chain of Pro-neuregulin-1, membrane-bound isoform (Homo sapiens) (Q02297 whole entry, looked up, the tested form may be a part, canonical isoform): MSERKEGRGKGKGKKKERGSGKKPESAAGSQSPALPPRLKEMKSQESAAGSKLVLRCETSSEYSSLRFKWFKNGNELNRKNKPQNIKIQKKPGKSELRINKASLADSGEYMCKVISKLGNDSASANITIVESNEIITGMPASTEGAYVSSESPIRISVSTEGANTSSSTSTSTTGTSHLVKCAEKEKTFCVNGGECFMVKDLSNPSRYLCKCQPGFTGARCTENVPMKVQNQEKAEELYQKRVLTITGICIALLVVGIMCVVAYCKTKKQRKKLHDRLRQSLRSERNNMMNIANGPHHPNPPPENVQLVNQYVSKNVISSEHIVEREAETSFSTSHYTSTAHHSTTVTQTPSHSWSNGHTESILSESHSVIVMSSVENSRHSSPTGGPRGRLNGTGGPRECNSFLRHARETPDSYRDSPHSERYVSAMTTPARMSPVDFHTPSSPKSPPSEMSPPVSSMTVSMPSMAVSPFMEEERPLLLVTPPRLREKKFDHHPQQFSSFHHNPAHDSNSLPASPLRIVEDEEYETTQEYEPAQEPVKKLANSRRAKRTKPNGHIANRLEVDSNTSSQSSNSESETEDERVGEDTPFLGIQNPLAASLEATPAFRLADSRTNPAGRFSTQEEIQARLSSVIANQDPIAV

[7] = test system: Neuregulin-1 EGF-like domain; assay: small molecules binding NRG1 EGF domain – biochemical, small-molecule microarray, 635 nm fluorescence, primary screen (AID 1081); conditions: higher = more signal;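 further: binding of the protein to compounds printed on small-molecule microarray slides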
[8] = FRG1 expression reporter modulators in myotubes – cell-based, C2C12 myotubes, firefly/Renilla luciferase, luminescence, FRG1 inhibition for FSHD, primary screen (AID 1084); conditions: FRG1 promoter luciferase, higher = more signal, called active from +8 up or from −8 down
[9] = small molecules captured by biotinylated probe aFST – biochemical, small-molecule microarray, fluorescence 635/667, stem cell growth factor project, primary screen (AID 1086); conditions: higher = more signal;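 further: score merges 667 nm fluorescence with signal-to-noise of each printed compound spot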
[10] = binders of probe aHhip on microarray, primary screen, stem cell growth factor project, biochemical, small-molecule microarray, fluorescence 635/667 (AID 1087); conditions: higher = more signal;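 further: score merges spot fluorescence at 667nm with spot signal to noise ratio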

SMILES	composite z-score [1]	composite z-score [2]	composite z-score [3]	composite z-score [4]	composite z-score [5]	composite z-score [6]	composite z-score [7]	z-score [8]	composite z-score [9]	composite z-score [10]
C=CCNC(=O)[C@H]1[C@@H]2C(=O)O[C@@H](c3ccccc3)[C@@H](c3ccccc3)N2[C@@H](c2ccc(O)cc2)[C@]12C(=O)N(C(=O)OCCOC)c1ccc(C#CC3=CCCCC3)cc12	0.484	1.24	0.008	0.72	1.05	2.03	1.06	-0.829 (inactive)	2.01	1.75
Cc1ccc(F)cc1S(=O)(=O)N[C@@H]1CCN(Cc2ccc(CC(C)C)cc2)C1	-0.433	0.172	-0.214	-0.613	-0.613	-0.0721	-0.197	-1.06 (inactive)	-0.493	-0.249
O=C1[C@H]2[C@H]3[C@H](O)[C@H](O)CC(=NOC[C@@H](O)COCc4ccco4)[C@@H]3CC[C@H]2C(=O)N1c1ccc(F)cc1F	-0.469	1.4	-0.128	0.138	0.21	-0.592	-0.574	-0.24 (inactive)	-0.128	0.177
CCOC(=O)CCN1C(=O)[C@H]2[C@H]3[C@H](O)[C@H](O)CC(=O)[C@H]3CC[C@H]2C1=O	-0.554	0.418	-0.128	0.389	0.709	0.217	0.518	0.639 (inactive)	0.372	-0.132
CCOC(=O)CCN1C(=O)[C@H]2[C@H]3[C@H](O)[C@H](O)CC(=NOCc4ccccc4)[C@@H]3CC[C@H]2C1=O	-0.572	0.227	-0.201	0.193	0.93	0.22	0.588	-0.48 (inactive)	0.0033	-0.0645
Cc1ccc(S(=O)(=O)N[C@@H]2COC(=O)[C@H](C)COC(=O)CC=C[C@H]2C)cc1	-0.618	0.133	-0.121	0.305	-0.0058	-0.0185	-0.228	-0.564 (inactive)	-0.0468	0.176
COc1ccc(COC(=O)NN=C2C[C@@H](O)[C@@H](O)[C@@H]3[C@@H]4C(=O)N(Cc5ccc6c(c5)OCO6)C(=O)[C@@H]4CC[C@@H]23)cc1	1.58	0.43	0.0203	-0.0669	-0.732	-0.424	0.146	-0.918 (inactive)	1.18	0.0722
C[C@@H](c1ccccc1)N1C(=O)[C@H]2[C@H]3[C@H](O)C=CC(=O)[C@@H]3CC[C@H]2C1=O	-0.663	0.0994	-0.218	0.277	0.348	0.185	0.609	-0.608 (inactive)	0.123	-0.0738
O=C1C2=CC[C@H]3C(=O)N(Cc4ccc5c(c4)OCO5)C(=O)[C@H]3[C@H]2[C@H](O)[C@@H]2O[C@H]12	-0.319	0.295	-0.141	0.375	0.617	-0.149	-0.0029	0.593 (inactive)	0.407	-0.308
C[C@H](c1ccccc1)N1C(=O)[C@H]2[C@@H]3C(=CC[C@H]2C1=O)C(=O)[C@H]1O[C@H]1[C@H]3O	-0.518	0.34	-0.135	0.134	0.582	-0.198	-0.133	14.4 (active)	0.128	-0.289
CCOC(=O)[C@H](CC(C)C)NC(=O)CCC1CC(OC(=O)NCCc2ccc(F)cc2)CC2(CCCC(COC(=O)NCc3ccccc3)O2)O1 (stereo not given in full)	-0.969	0.561	0.0131	1.02	0.769	1.13	1.28	2.94 (inactive)	0.223	0.0695
CO[C@H]1O[C@H](CO)[C@@H](OC(=O)Nc2ccc(C#N)cc2)[C@H](OC(=O)c2cc3ccccc3[nH]2)[C@H]1OC(=O)c1cc2ccccc2[nH]1	0.0407	1.3	0.062	1.16	1.04	1.75	1.24	-1.79 (inactive)	0.462	-0.0645
CC(C)[Si]1(C(C)C)O[C@@H](c2ccccc2)c2cc(C3CC3)nc(-c3ccccc3)c21	-0.324	-0.598	-0.0494	-0.0526	0.0397	-0.234	-0.717	0.178 (inactive)	-0.0973	0.0274
COC(=O)[C@@H]1CC[C@H](C)[C@@H](c2ccc(C)cc2)N1C(=O)c1ccc(C=NOC(C)CN2CCCCc3nc(C)c(C)cc32)cc1 (stereo not given in full)	0.145	-0.859	-0.0959	0.233	-0.199	0.131	0.312	0.204 (inactive)	0.165	0.226
O=C1[C@H]2[C@H]3[C@H](O)[C@H](O)CC(=NOCc4ccccc4)[C@@H]3CC[C@H]2C(=O)N1C1CCCCC1	-0.116	0.487	-0.098	0.292	0.0141	1.1	0.564	0.32 (inactive)	0.0422	0.0024
COc1ccc([Si](C)(C)[C@H]2[C@H](CC(=O)N3CCC[C@H]3CO)O[C@@]3(C(=O)N(Cc4cccc(N5C(=O)COc6ccccc65)c4)c4ccccc43)[C@@H]2C)cc1	-0.126	0.149	-0.0148	0.893	0.308	0.563	0.983	-4.78 (inactive)	-0.0678	-0.0994
